Vaccinia Venus = qHTS for Stage-Specific Inhibitors of Vaccinia Orthopoxvirus: Venus Reporter Primary qHTS | Vaccinia virus Venus reporter expression, fluorescence | Potency, µM (doses to about 36.5 µM), inactives show top-dose activity change, negative = inhibition, most hits filed as inhibitors | hit rate 0.46% among 330,000 | AID 720580, 2013; calls by dose curve; tested in A549 cells; note: potency is the fitted concentration of half-maximal effect; nearly all actives have a fitted effect of over 30% in size
MARV entry inh = qHTS for inhibitors of binding or entry into cells for Marburg Virus; Potency, µM (doses to about 37.8 µM), inactives show at the top dose activity change, negative = inhibition, most hits filed as inhibitors; Marburg virus pseudotyped entry inhibition, cell reporter; AID 540276, 2011; hit rate 1.8% among 300,000; calls by dose curve; tested in HEK293 cells; note: potency is the fitted concentration of half-maximal effect
VACV mCherry inh = qHTS for Stage-Specific Inhibitors of Vaccinia Orthopoxvirus: mCherry Reporter Primary qHTS. Vaccinia virus mCherry reporter infection, fluorescence. AID 720579, 2013. hit rate 0.63% among 310,000. Potency, µM (doses to about 36.5 µM), inactives show top-dose activity change, negative = inhibition, most hits filed as inhibitors; calls by dose curve; tested in A549 cells; note: potency is the fitted concentration of half-maximal effect; nearly all actives have a fitted effect of over 35% in size
LASV entry inh = qHTS for Inhibitors of binding or entry into cells for Lassa Virus. Potency, µM (doses to about 37.9 µM), for the others: at the top dose activity change, negative = inhibition, most hits filed as inhibitors. hit rate 1.2% among 300,000. Lassa virus pseudotype entry inhibition, cell reporter; calls by dose curve; tested in HEK293 cells; note: potency is the fitted concentration of half-maximal effect; nearly all actives have a fitted effect of over 50% in size
FMDV inh = High Throughput Screening for Foot and Mouth Disease Virus Antivirals; FMDV antiviral cell-based qHTS; Potency, µM (series often up to 57.9 µM), inactives show top-dose activity change, negative = inhibition, actives largely listed as inhibitors; hit rate 1.2% among 410,000; calls by dose curve; tested in HEK293T cells; note: read-out not given here; potency is the fitted concentration of half-maximal effect; nearly all actives have a fitted effect of over 45% in size
HCMV antiviral = qHTS Assay for inhibitors of the human cytomegalovirus (HCMV) | activity change, negative = inhibition, % at 57.5 µM | hit rate 4.5% among 410,000 | AID 1259415, 2018 | HFF cells, HCMV-luciferase reporter, 72 h; hits give low values; in the data active = activity change below about -60%; inconclusive = no clear call, values can overlap the other calls; inactive = above about -39%
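After 16 h attachment at 37C, HFF cells received test compound and HCMV-luciferase (1 PFU/cell); reporter luminescence read 72 h later, data normalized against buffer-only and known inhibitor Salinomycin.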
Active calls of the source: *; i = inactive; ? = inconclusive; . = not tested or not shown; [ ] = remark or other dose. An excerpt weighted towards active compounds, which were near 6.5% of everything screened. % is set by controls: 0 for no effect and ±100 for the full control effect.

SMILES	Vaccinia Venus	MARV entry inh	VACV mCherry inh	LASV entry inh	FMDV inh	HCMV antiviral
Cc1cc2ccccn2c1C(=O)c1ccc(C#N)cc1	-26%	-7%[46.1 µM]	i	?	?	-81*
N#Cc1cc(-c2ccccc2)[nH]c1-c1nccc2ccccc12	?	.	?	.	28µM*	?
O=C(c1ccc(Cn2c(=O)[nH]c3ccccc3c2=O)cc1)N1CCN(c2ccccn2)CC1	-20%	10%	-14%	-7%	0%	10
Cc1ccc2c(c1)N(C(=O)N1CCC(C(=O)NCc3cccc(Br)c3)CC1)CCO2	-5%	.	-3%	12%[46.1 µM]	-1%	-22
Clc1nc(NCCc2ccccc2)c2cn[nH]c2n1	-27%	?	-10%	?	?	-61*
CCCc1nn2c(=O)cc(COC(=O)c3cccc(NC(=O)c4ccc(OCC)cc4)c3)nc2s1	-15%	.	i	?	-22%	12
Cc1nnc(SCC(=O)c2cc(C)n(-c3c(C)n(C)n(-c4ccccc4)c3=O)c2C)s1	-4%	-14%	-8%	4%	-13%	-1
CC(=O)N1c2ccc(Cl)cc2C2OCCC2C1c1ccco1 (configuration not stated)	-15%	-27%	-3%	5%	-26%	-66*
CCc1c(-c2ccc(OC)c(OC)c2)ncn1CCc1ccccc1OC	.	.	.	.	.	-28
COc1cccc(-c2cc(C(=O)Nc3cc(C)n(Cc4ccc(Cl)cc4)n3)no2)c1	.	?	.	-29%	?	-80*
O=C1C(n2ccc3ccccc32)c2cccc(F)c2N1Cc1ccc(Cl)nc1 (configuration not stated)	.	.	.	.	.	-13
CC(C)Cn1c(N)c(C(=O)COC(=O)c2ccccc2Cl)c(=O)n(C)c1=O	-18%	.	0%	.	?	-17
Nc1ncnc2c1nc(Br)n2[C@@H]1O[C@@H]2COP(=O)(O)O[C@H]2[C@H]1O	-16%	.	-29%	.	-1%	-76*
CC(C)(C)OC(=O)NCCCCCNC(=O)c1[nH]cnc1C(=O)Nc1ccc(Cl)cc1	?	.	11µM*	.	32µM*	-39
Cc1nc2c(-c3ccc(Cl)cc3)c(C)[nH]n2c(=O)c1Cc1ccccc1	?	4µM*	6.3µM*	?	-29%	-99*
CCCN1CCN(CCCNC(=O)c2cc3c(Cl)nc4ccccc4c3s2)CC1	1%	?	12%	3%[46.1 µM]	-20%	-80*
CCN(CC)S(=O)(=O)c1ccc(C)c(NC(=S)Nc2cccc(S(=O)(=O)N3CCCCCC3)c2)c1	-20%	?	i	?	?	-77*
CC(C)=CC1C(C(=O)OC(C#N)c2cccc(Oc3ccccc3)c2)C1(C)C (configuration not stated)	.	.	.	.	.	11
Cc1ccc(S(=O)(=O)N(Cc2ccccc2)c2ccccc2C(=O)NCc2ccco2)cc1	-19%	?	-12%	?	.	-19
Cc1cccc(OCC(=O)Nc2ccc3c(c2)nc(CCN2CCC(C)CC2)n3C)c1	.	.	.	.	-16%	-69*
COc1ccccc1NC(=O)c1cc(=O)c2ccc(C)c(C)c2o1	3%	?	-3%	23%[46.1 µM]	-4%	-9
CCCCCn1c(=O)[nH]c2cc(C(=O)NC3CCN(Cc4ccccc4)CC3)ccc2c1=O	-16%	-1%[46.1 µM]	-12%	-6%	?	-26
COc1ccc(CC(=O)Nc2cccc(-c3nnc(-c4ccccc4)o3)c2)cc1OC	?	4.6µM*	11µM*	7.3µM*	.	?
CCCCc1nc2ccn(CC(=O)N(C)C)c(=O)c2n1Cc1ccc(-c2ccccc2-c2nn[nH]n2)cc1	.	.	.	.	-7%	.
CCOc1cccc(C(=O)Nc2ccc3oc(Cc4ccc(Cl)cc4)nc3c2)c1	?	?	.	?	8.9µM*	-60*
SMILES	Vaccinia Venus	MARV entry inh	VACV mCherry inh	LASV entry inh	FMDV inh	HCMV antiviral
Cc1ccc(OCC(=O)NNC(=O)Cn2c(=O)cnc3ccccc32)cc1	-2%	14%[46.1 µM]	-12%	-6%	7%	-97*
CSc1ccc(CCNC(=O)c2cc3cc(S(=O)(=O)N4CCCCC4)ccc3n2C)cc1	-27%	.	-27%	-27%[46.1 µM]	?	-67*
c1ccc(Nc2nc(-c3ccccc3)c(-c3ccccc3)s2)cc1	-15%	.	-13%	.	.	.
CC(C)C1CC(CCNCc2ccc3c(c2)OCO3)(c2ccccc2)CCO1 (configuration not stated)	3%	10µM*	-22%	?	20%	-29
CC(C)(C)n1ncc(Oc2ccccc2[N+](=O)[O-])c(Cl)c1=O	-14%	-25%	-4%	-11%	-25%	-28
O=c1c(-c2cccc(F)c2)nc2cncnc2n1Cc1ccccc1Cl	.	.	.	.	-23%	.
CN(C)c1ccc(/C=C(\C#N)C(=O)c2ccccc2)cc1	.	.	.	.	36%	-63*
CC1(C)c2ccccc2-c2nc3ccccc3cc2C1O (configuration not stated)	8%	-2%[46.1 µM]	-27%	2%[46.1 µM]	35%	8
O=C1N/C(=N/N=C/c2ccc(O)cc2)SC1Cc1ccccc1 (configuration not stated)	-7%	0%	?	1.5µM*	5%	0
COc1cc2nc(SCC(=O)NCc3ccco3)n(Cc3ccc(Cl)cc3)c(=O)c2cc1OC	.	?	.	?	6%	-69*
CCN(CC)S(=O)(=O)c1ccc(C(=O)NCCSc2c(-c3ccc(C)cc3)[nH]c3ccccc23)cc1	-15%	?	-13%	?	-19%	-27
Cc1cc(Nc2cccc(Cl)c2)nc(NCc2ccccc2)n1	.	?	.	-15%	?	-77*
CCC[C@H]1[C@@H](NS(=O)(=O)c2ccc([N+](=O)[O-])cc2[N+](=O)[O-])CC[C@@]23CCCN2C(=O)CCC[C@@H]13	.	.	.	.	.	-21
CCC(=O)C1=C(c2cccc([N+](=O)[O-])c2)N(C(=O)CC)n2c(nnc2C2CCCCC2)S1	?	.	?	?	0%	-99*
Cc1ccc(S(=O)(=O)NCCc2nnc3ccc(SCC(=O)Nc4c(C)cc(C)cc4C)nn23)cc1	-11%	.	1%	-5%[46.1 µM]	-12%	17

Screening results (PubChem)
